Test [1] relates to Staphylococcus aureus. To be noted: Concentration 32 ug.mL-1;; ASSAY_TEST Inhibition of Bacterial Growth; detection method Absorption (OD600); MEDIA CAMHB; plate type 384well; NBS; CORNING #3640; time 18 hr.
Test [2] deals with Escherichia coli. To be noted: Concentration 32 ug.mL-1;; ASSAY_TEST Inhibition of Bacterial Growth; detection method Absorption (OD600); MEDIA CAMHB; plate type 384well; NBS; CORNING #3640; time 18 hr.

Each structure is given as a SMILES string. Results with a measured potency or affinity are listed apart.

As usually defined, the Inhibition is the change of the read-out against control, counted positive when it falls. `COc1cccc(Cn2nc3c(=O)n(-c4cccc(Cl)c4C)ccn3c2=O)c1`: the Inhibition in test [1] was -6.87%; in test [2], -16.22%.

Consider `COc1ccc(-c2cc3c4nnc(SCC(=O)Nc5cc(F)ccc5C)n4ccn3n2)cc1`, for which the Inhibition is -23.41% in test [1] and -20.36% in test [2].

Regarding `O=C(Cn1nc2c(N3CCOCC3)nccn2c1=O)NCc1ccc(Cl)cc1`, the Inhibition was found to be 9.06% in test [1] and 3.48% in test [2].

In the case of `COc1cc(OC)c(NC(=O)Cn2nc3c(Sc4ccc(C)cc4C)nccn3c2=O)cc1Cl`, the Inhibition in test [1] is recorded as -8.98%; in test [2], -14.71%.

As for `CC(C)NC(=O)CCn1c(=O)c2cc(Cl)ccc2n2c(=O)n(CC#N)nc12`, the Inhibition in test [1] is 0.39%; in test [2], -9.95%.

Take `CCOc1ccc(-n2ccn3c(SCC(=O)c4c(C)[nH]c5ccccc45)nnc3c2=O)cc1`: the Inhibition in test [1] is -0.13%; in test [2], -15.25%.

Consider `CSc1cccc(NC(=O)Cn2nc3ccc(-c4ccc(C)c(C)c4)nn3c2=O)c1`, for which the Inhibition in test [1] was -11.35%; in test [2], -14.99%.

Regarding `CCc1ccccc1Sc1nccn2c(=O)n(CC(=O)Nc3cc(C)ccc3C)nc12`, the values for the Inhibition in test [1] and in test [2] were 15.04% and 0.5%, respectively.

Take `CSc1cccc(NC(=O)Cn2nc3c(SC4CCCCC4)nccn3c2=O)c1`: the results for the Inhibition in test [1] and in test [2] were -5.93% and -5.86%, respectively.

For `CCc1nnc2c(=O)n(CC(=O)Nc3ccc(C#N)cc3)c3ccccc3n12`, the Inhibition in test [1] is 12.29%; in test [2], -5.97%.

Take `COc1ccccc1N1CCN(C(=O)CSc2nc3ccccc3n3c(C(C)C)nnc23)CC1`: the Inhibition in test [1] came to 1.01%; in test [2], 3.41%.

Take `Cc1ccc(NC(=O)Cn2nc3ccc(SC(C)C)nn3c2=O)c(Cl)c1`: the Inhibition in test [1] is reported as -9.9%; in test [2], 1.89%.

For `CCc1nnc2ccc(S(=O)(=O)N(Cc3ccc(F)cc3)c3ccc(OC)cc3)cn12`, the figures for the Inhibition in test [1] and in test [2] were 6.39% and -3.2%, respectively.

In the case of `CC(C)c1nnc2c(=O)n(CC(=O)Nc3ccc(F)cc3)c3ccccc3n12`, the Inhibition is given as 20.52% in test [1] and 5.44% in test [2].

As to `CC(C)CCNC(=O)Cn1nc2n(Cc3cccs3)c(=O)c3sccc3n2c1=O`, the Inhibition in test [1] is recorded as 3.31%; in test [2], -5.47%.

In the case of `O=C(CSc1nnc2c(=O)n(-c3ccc(F)c(F)c3)ccn12)c1cccc(Cl)c1`, the Inhibition is 13.4% in test [1] and -3.45% in test [2].

Consider `CCOc1ccccc1NC(=O)Cn1c(=O)c2nnc(C(C)C)n2c2ccccc21`, for which the values for the Inhibition in test [1] and in test [2] were 15.38% and 5%, respectively.

As to `CCOc1ccc(-n2ccn3c(SCC(=O)Nc4cccc(CC)c4)nnc3c2=O)cc1`, the figures for the Inhibition in test [1] and in test [2] were -2.86% and -8.29%, respectively.

As to `Cc1c(Cl)cccc1-n1ccn2c(=S)[nH]nc2c1=O`, the results for the Inhibition in test [1] and in test [2] were 26.02% and 0.89%, respectively.

Regarding `CCCCN(CC)c1ccc2nnc(CCc3nc(-c4ccc(OCc5ccccc5)cc4)no3)n2n1`, the Inhibition in test [1] was 4.18%; in test [2], -2.08%.

On to `CC(=O)c1cccc(NC(=O)CSc2nnc3ccc(C(=O)Nc4cccc(F)c4)cn23)c1`, for which the Inhibition in test [1] is 12.95%; in test [2], -3.3%.

In the case of `Cc1ccc(-c2cc3c4nn(CC(=O)Nc5cc(Cl)ccc5C)c(=O)n4ccn3n2)cc1C`, the Inhibition in test [1] is 2.42%; in test [2], -7.74%.

With `Cc1cc(F)ccc1NC(=O)Cn1nc2c(SCc3ccc(Cl)cc3)nccn2c1=O`, the Inhibition was 7.28% in test [1] and -4.86% in test [2].

For the compound `Cc1ccccc1NC(=O)Cn1nc2c3cc(-c4ccc(Cl)cc4)nn3ccn2c1=O`, the Inhibition in test [1] is on record as 14.21%; in test [2], 4.06%.

Regarding `O=C(Cn1nc2c(=O)n(-c3ccc(Br)cc3)ccn2c1=O)Nc1ccc(F)cc1F`, the Inhibition in test [1] is 3.27%; in test [2], -0.82%.

Regarding `CCOC(=O)c1ccc(NC(=O)Cn2nc3c(Oc4ccccc4)nccn3c2=O)cc1`, the results for the Inhibition in test [1] and in test [2] were -0.24% and -4.26%, respectively.

As to `Cc1ccccc1NC(=O)Cn1nc2c(SC3CCCCC3)nccn2c1=O`, the results for the Inhibition in test [1] and in test [2] were 1.84% and -9.01%, respectively.

In the case of `COc1ccc(N(Cc2cccc(OC)c2)S(=O)(=O)c2ccc3nnc(C)n3c2)cc1`, the Inhibition in test [1] is recorded as -9.05%; in test [2], 0.15%.

As for `COc1cccc(CNC(=O)CSc2nnc3c(=O)n(-c4ccc(C)c(C)c4)ccn23)c1OC`, the Inhibition is given as 3.35% in test [1] and -0.9% in test [2].

For `Cc1ccc(-n2ccn3c(SCC(=O)c4c[nH]c5ccccc45)nnc3c2=O)cc1C`, the Inhibition in test [1] turned out to be 8.58%; in test [2], 3.16%.

As to `COc1ccccc1-n1ccn2c(SCC(=O)Nc3ccc4c(c3)OCO4)nnc2c1=O`, the Inhibition in test [1] was 7.67%; in test [2], -8.08%.

On to `COc1ccccc1Cn1c(=O)c2sccc2n2c(=O)n(Cc3cccc(C)c3)nc12`, for which the results for the Inhibition in test [1] and in test [2] were 10.55% and 0.66%, respectively.

For `Cc1cccc(NC(=O)CSc2nnc3ccc(C(=O)Nc4cccc(F)c4)cn23)c1C`, the Inhibition is listed as 10.8% in test [1] and -1.92% in test [2].

As for `NC(=O)CSc1nnc2c(=O)n(-c3ccccc3)ccn12`, the Inhibition came to 9.05% in test [1] and 0.29% in test [2].

As for `CCOc1cccc(CNC(=O)CCc2nnc3ccc(-c4ccc(C)cc4)nn23)c1`, the figures for the Inhibition in test [1] and in test [2] were -1.51% and -5.83%, respectively.

In the case of `CC(C)Sc1ccc2nn(CC(=O)Nc3ccc(Br)cc3F)c(=O)n2n1`, the Inhibition is recorded as -2.61% in test [1] and 3.45% in test [2].

With `CCc1nnc2c(S(=O)(=O)N(Cc3ccc(C)cc3)c3ccc(C(C)C)cc3)cccn12`, the figures for the Inhibition in test [1] and in test [2] were 16.04% and -0.02%, respectively.

For the compound `Cc1ccc(-c2ccc3nn(Cc4cccc(Cl)c4)c(=O)n3n2)cc1C`, the Inhibition in test [1] was 8.16%; in test [2], -3.9%.

Take `COC(=O)c1cccc(NC(=O)Cn2nc3ccc(-c4ccccc4)nn3c2=O)c1`: the Inhibition was -7.92% in test [1] and -13.96% in test [2].

For the compound `COc1ccccc1-n1ccn2c(SCC(=O)Nc3ccc(C)c(F)c3)nnc2c1=O`, the Inhibition in test [1] is 12%; in test [2], -1.35%.

Regarding `CCC(C)NC(=O)CSc1nnc2c(=O)n(Cc3ccc(F)cc3)ccn12` (centres undefined), the Inhibition in test [1] is listed as 1.4%; in test [2], -9%.

Turning to `COc1ccc(NC(=O)Cn2nc3ccc(-c4ccccc4)nn3c2=O)cc1`, the Inhibition in test [1] is given as 6.57%; in test [2] it was -0.4%.

As to `COc1ccc(NC(=O)Cn2nc3c(N4CCCC4)nccn3c2=O)cc1Cl`, the Inhibition in test [1] is listed as 12.62%; in test [2], -0.96%.

Turning to `CC(=O)Nc1ccc(NC(=O)CSc2nc3ccccc3n3cnnc23)cc1`, the values for the Inhibition in test [1] and in test [2] were -1.2% and 2.28%, respectively.

Take `CC(C)NC(=O)CSc1nnc2c(=O)n(Cc3ccc(F)cc3)ccn12`: the Inhibition in test [1] is recorded as -0.55%; in test [2] it was -7.51%.

On to `Cc1nnc2c(SCC(=O)Nc3ccc(C#N)cc3)nc3ccccc3n12`, for which the results for the Inhibition in test [1] and in test [2] were -1.63% and -2.61%, respectively.

Turning to `Cc1ccc(NC(=O)Cn2nc3c(N4CCCC4)nccn3c2=O)cc1Cl`, the Inhibition was 3.49% in test [1] and -0.46% in test [2].

For the compound `COc1ccc(NC(=O)c2ccc3nn(CC(=O)Nc4ccccc4C(F)(F)F)c(=O)n3c2)cc1`, the results for the Inhibition in test [1] and in test [2] were 9.89% and -3.73%, respectively.

In the case of `Cc1ccc(C)c(Cn2nc3c(=O)n(-c4ccc(C)c(C)c4)ccn3c2=O)c1`, the Inhibition is 6.02% in test [1] and -6.59% in test [2].

As to `COc1ccc(NC(=O)Cn2nc3c4cc(-c5ccc(C)cc5)nn4ccn3c2=O)cc1`, the results for the Inhibition in test [1] and in test [2] were -5.75% and -1.43%, respectively.

As to `COc1ccc(CN(c2ccc(C(C)C)cc2)S(=O)(=O)c2cccn3cnnc23)cc1`, the Inhibition in test [1] amounted to 4.26%; in test [2], 1.37%.

Consider `COC(=O)c1ccc(CN(c2cccc(F)c2)S(=O)(=O)c2ccc3nncn3c2)o1`, for which the Inhibition in test [1] is on record as 9.42%; in test [2], -3.46%.

With `O=C(Cn1nc2ccc(-c3ccccc3)nn2c1=O)N1CCN(c2ccc(F)cc2)CC1`, the Inhibition in test [1] was 10.02%; in test [2] it was -0.36%.

For `CCc1ccc(NC(=O)Cn2nc3ccc(SC(C)(C)C)nn3c2=O)cc1`, the Inhibition in test [1] was 4.76%; in test [2], -1.87%.

Regarding `Cc1nnc2ccc(S(=O)(=O)N(Cc3ccccc3F)c3ccc(F)cc3)cn12`, the Inhibition in test [1] is given as -2.33%; in test [2] it was -7.33%.

Regarding `Cc1cccc(C)c1NC(=O)Cn1nc2c(SC3CCCCC3)nccn2c1=O`, the Inhibition in test [1] was 9.56%; in test [2], -6.16%.

Consider `N#Cc1cccc(NC(=O)CSc2nnc3c4cc(-c5ccccc5)nn4ccn23)c1`, for which the Inhibition in test [1] was 2.79%; in test [2] it was -3.47%.

With `COc1ccc2[nH]cc(C(=O)CSc3nnc4c(=O)n(-c5ccc(F)cc5)ccn34)c2c1`, the Inhibition in test [1] is listed as 14.61%; in test [2], -2.83%.

Consider `Cc1ccc(NC(=O)CSc2nc3ccccc3n3c(C(C)C)nnc23)cc1Cl`, for which the results for the Inhibition in test [1] and in test [2] were -8.33% and -6.42%, respectively.

As for `Cc1cc2nn(CC(=O)Nc3cccc(C)c3C)c(=O)n2c(Nc2ccc(C)c(F)c2)n1`, the figures for the Inhibition in test [1] and in test [2] were 9.25% and -3.18%, respectively.

As for `COc1cccc(-n2ccn3c(SCc4ccc(C)cc4)nnc3c2=O)c1`, the Inhibition in test [1] is 8.11%; in test [2], -4.39%.

As for `O=C(Cn1nc2ccc(SCc3ccc(Cl)cc3)nn2c1=O)Nc1ccc(F)c(F)c1`, the Inhibition is listed as -1.34% in test [1] and -2.62% in test [2].

Consider `COc1ccccc1N1CCN(C(=O)CSc2nnc3c(=O)n(-c4ccccc4)ccn23)CC1`, for which the Inhibition in test [1] is given as 3.83%; in test [2], -6.8%.

As for `COc1ccc(Cl)cc1NC(=O)Cn1nc2c3cc(-c4ccc(C)c(C)c4)nn3ccn2c1=O`, the Inhibition in test [1] was -18.41%; in test [2], -23.9%.

As for `COc1ccccc1-n1ccn2c(SCC(=O)N3CCN(c4ccccc4F)CC3)nnc2c1=O`, the Inhibition in test [1] is on record as 13.15%; in test [2], -2.51%.

Turning to `Cc1cc(C)c(NC(=O)Cn2nc3c(SCc4ccc(Cl)cc4)nccn3c2=O)c(C)c1`, the Inhibition worked out at 3.14% in test [1] and 0.78% in test [2].

As for `COc1ccc(NC(=O)Cn2nc3ccc(-c4ccc(Cl)cc4)nn3c2=O)cc1`, the Inhibition in test [1] was 8.85%; in test [2] it was -4.11%.

Regarding `Cc1cc(Nc2ccc(F)cc2)nc2nn(Cc3cccc(C#N)c3)c(=O)n12`, the Inhibition in test [1] was -3.76%; in test [2] it was -11.43%.

On to `Cc1nnc2ccc(S(=O)(=O)N(Cc3ccccc3)c3cccc(F)c3)cn12`, for which the Inhibition is 2.5% in test [1] and -6.96% in test [2].

`Cc1ccc(-c2cc3c4nn(CC(=O)Nc5ccccc5C)c(=O)n4ccn3n2)cc1C`: the Inhibition in test [1] is recorded as 5.58%; in test [2], 2.13%.

Take `Cc1cc(C)cc(N(Cc2ccc(F)cc2)S(=O)(=O)c2cccn3cnnc23)c1`: the Inhibition in test [1] was -4.06%; in test [2], -5.96%.

For the compound `Cc1ccccc1Oc1nccn2c(=O)n(CC(=O)Nc3cc(F)ccc3F)nc12`, the Inhibition is 11.37% in test [1] and -2.39% in test [2].
